Screens from PubChem.
KCNQ2 block: KCNQ2 (rat) channel inhibition | CHO-K1 KCNQ2, FluxOR thallium flux, 20 min; stronger effect = lower value | B-score at 10 µM | 310,000 tested, 1.1% active;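 active = fluorescence ratio B-score at most minus 3 library SDs, with starting brightness B-score within 2 library SDs, cut at about -5.5 in these data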
Target sequence (O88943 whole entry, looked up): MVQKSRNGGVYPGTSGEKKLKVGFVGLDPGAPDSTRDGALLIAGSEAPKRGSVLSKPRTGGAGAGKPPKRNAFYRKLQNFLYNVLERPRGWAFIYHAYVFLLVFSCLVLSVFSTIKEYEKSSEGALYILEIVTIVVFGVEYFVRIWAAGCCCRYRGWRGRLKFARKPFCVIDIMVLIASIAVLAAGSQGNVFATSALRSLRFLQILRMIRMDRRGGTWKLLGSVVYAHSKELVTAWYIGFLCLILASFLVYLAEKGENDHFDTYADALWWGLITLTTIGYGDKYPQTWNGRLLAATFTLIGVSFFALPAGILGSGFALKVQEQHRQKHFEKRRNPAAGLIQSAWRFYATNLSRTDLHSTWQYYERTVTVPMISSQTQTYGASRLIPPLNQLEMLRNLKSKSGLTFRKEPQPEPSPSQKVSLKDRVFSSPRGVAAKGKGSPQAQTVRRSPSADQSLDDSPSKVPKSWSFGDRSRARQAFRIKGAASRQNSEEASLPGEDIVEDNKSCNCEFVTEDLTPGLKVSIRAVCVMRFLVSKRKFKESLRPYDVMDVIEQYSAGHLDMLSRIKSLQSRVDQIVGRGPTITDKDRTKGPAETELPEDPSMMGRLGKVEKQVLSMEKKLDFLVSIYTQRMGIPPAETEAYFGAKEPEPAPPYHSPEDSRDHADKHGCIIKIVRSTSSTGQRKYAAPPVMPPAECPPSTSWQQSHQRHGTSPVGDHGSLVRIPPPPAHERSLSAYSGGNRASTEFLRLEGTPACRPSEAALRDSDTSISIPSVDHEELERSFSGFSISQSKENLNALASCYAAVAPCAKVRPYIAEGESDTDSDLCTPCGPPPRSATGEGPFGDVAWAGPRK
KCNQ2 pot: KCNQ2 (rat) channel potentiation | CHO-K1 KCNQ2, FluxOR thallium flux fluorescence; stronger effect = higher value | 310,000 tested, 0.54% active | B-score at 10 µM | O88943;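 active = fluorescence ratio B-score at least 3 SD of library B-scores, with initial fluorescence B-score within 3 of them, cut at about 5.3 in these data; same plate scores as AID 2156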;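 note: B-score of peak minus minimum over baseline fluorescence ratio after K+ and Tl+ stimulus; positive B-score means potentiation of KCNQ2 with more thallium influx and brighter signal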
Kir21 conf inh: confirmation of mouse Kir2.1 potassium channel inhibitors. Tl flux remaining, % of negative control (stronger effect = lower value), % at 10 µM. shares compounds with KCNQ2 pot. 2,300 tested, 41% active. Kir2.1-expressing cells, FluxOR thallium flux fluorescence; stronger effect = lower value. AID 2032;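 active = Primary-screen hit whose thallium flux fell at least 3 control SD below untreated wells in both duplicates, with normal baseline fluorescence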
HEK293 ctr: parental HEK293 activity in Kir2.1 inhibitor counter-screen. shares compounds with KCNQ2 pot. parental HEK293 cells, FluxOR thallium flux fluorescence; 0% = unstimulated blank wells. FluxOR signal as % of negative control (100 = no effect), % at 10 µM. 2,300 tested, 19% active. AID 2105;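 active = dye signal at least 3 control SD above or below untreated wells in both duplicates, raw fluorescence within 3, either direction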;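 note: percent is based on the flux ratio of peak minus minimum fluorescence over baseline F0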
CHO-K1 ctr: parental CHO-K1 activity in KCNQ2 potentiator counter-screen; parental CHO-K1 cells, FluxOR thallium flux fluorescence; zero = vehicle mean+3SD, 100% = vehicle-minus-blank window; AID 2282; activity increase over 3SD of controls, % at 10 µM; shares compounds with KCNQ2 pot; 1,200 tested, 43% active;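 active = signal rise of at least 3 SD above the untreated control mean, in both duplicate wells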;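 note: counter screen of KCNQ2 potentiator hits so any rise reflects channel-independent effects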
KCNQ1 sel pot: tests whether KCNQ2 potentiators also act on human KCNQ1 | shares compounds with KCNQ2 pot | CHO KCNQ1 stable, FluxOR thallium flux fluorescence; beyond 3SD, as % of vehicle-control signal | activation over 3SD threshold, % at 10 µM | 1,200 tested, 28% active | AID 2283;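 active = fluorescence ratio rise of at least 3 SD of vehicle wells above their mean, in both replicate wells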
KCNQ2 pot confirm: rat KCNQ2 channel potentiator confirmation | shares compounds with KCNQ2 pot | potentiation, less the hit threshold, % at 10 µM | AID 2287 | CHO-KCNQ2 cells, FluxOR thallium flux fluorescence | 1,200 tested, 68% active;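 active = fluorescence ratio rising 3 SD or more over the vehicle control mean in both replicates, plus primary screen hit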;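 note: peak minus minimum thallium fluorescence divided by baseline after K/Tl stimulus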
Kir21 spec: selectivity of KCNQ2 potentiators: effect on mouse Kir2.1; shares compounds with KCNQ2 pot; activity over 3SD threshold, % at 10 µM; AID 2345; HEK293 Kir2.1, FluxOR thallium flux fluorescence; 1,200 tested, 2% active;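 active = fluorescence ratio rise of at least 3 SD above the vehicle-control mean, seen in both replicates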
KCNQ2 W236L pot: potentiates the retigabine-insensitive rat KCNQ2 W236L mutant channel | shares compounds with KCNQ2 pot | CHO KCNQ2-W236L, automated patch clamp current | current increase over 3SD of negative controls (%), stronger effect = higher value, % at 25 µM | 940 tested, 10% active;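 active = current increase at least 3 SD of the untreated controls above them in both duplicate recordings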
Large screens that a line does not name were inactive (follow-up assays come after a bar, where shown). Shown are actives, neighbours in structure and some others; about 1.6% of the full set was active somewhere.

CCN1C(=O)[C@H]2[C@@H](c3ccc(-c4ccc(C(C)=O)cc4)c(OC)c3)N[C@@](Cc3ccccc3)(C(=O)OC)[C@H]2C1=O	none (no result: KCNQ2 pot)
CC(O)CNc1nc2ccccc2n1-c1ncnc2sc3c(c12)CCC3 (configuration not stated)	none (no result: KCNQ2 pot) | Kir21 conf inh 78.5% | HEK293 ctr inactive
COc1ccc(C(CNC(=O)c2ccc(S(=O)(=O)N3CCCC3)cc2)N2CCOCC2)cc1 (configuration not stated)	none (no result: KCNQ2 pot)
COc1cccc(CNc2ccc3[nH]c(=O)[nH]c3c2)c1OCc1ccccc1F	none | Kir21 conf inh 66% | HEK293 ctr inactive
Cc1ccc(O)c(CNCCNCc2cc(C)ccc2O)c1	none (no result: KCNQ2 pot) | Kir21 conf inh 38.0% | HEK293 ctr inactive
O=C(O)c1ccccc1NC(c1ccccc1)c1ccc(Cl)cc1 (configuration not stated)	KCNQ2 pot 5.9 | Kir21 conf inh inactive | HEK293 ctr inactive | CHO-K1 ctr inactive | KCNQ1 sel pot 16 | KCNQ2 pot confirm inactive | Kir21 spec inactive
Cc1ccccc1S(=O)(=O)N1CCN(C)CC1	none
COc1cccc(OC)c1C(=O)Nc1ccc(N2CCCC2)cc1	none | Kir21 conf inh inactive | HEK293 ctr inactive
CCNC1=C(Cl)C(=O)c2ccccc2C1=O	none
CN(CC(=O)Nc1ccc(F)cc1)C(=O)COC(=O)C1CCN(c2ccc(C(F)(F)F)cn2)CC1	KCNQ2 pot 13.1 | Kir21 conf inh inactive | HEK293 ctr inactive | CHO-K1 ctr 79.3 | KCNQ1 sel pot inactive | KCNQ2 pot confirm 17.6 | Kir21 spec inactive | KCNQ2 W236L pot inactive
O=C(CSc1nnc(CNC(=O)c2c(F)cccc2F)o1)NCc1ccc(F)cc1	none
CC(=O)Nc1cccc(NC(=O)COC(=O)CO/N=C(\C)c2ccc3c(c2)OCO3)c1	none (no result: KCNQ2 pot)
O=c1[nH]cnc2scc(-c3ccccc3)c12	none (no result: KCNQ2 pot)
Oc1c(N=Nc2ccccn2)ccc2ccccc12	KCNQ2 pot 5.9 | Kir21 conf inh inactive | HEK293 ctr inactive | CHO-K1 ctr 91 | KCNQ1 sel pot inactive | KCNQ2 pot confirm 28 | Kir21 spec inactive | KCNQ2 W236L pot inactive
CCC(C(=O)NC1CCCC1)N(C(=O)Cn1nnc(-c2ccc(C)o2)n1)c1cccc(OC)c1 (configuration not stated)	none (no result: KCNQ2 pot)
COc1ccc(C(CNC(=O)c2oc3cc(Br)ccc3c2C)N2CCCCC2)cc1 (configuration not stated)	none (no result: KCNQ2 pot)
Cc1nc(-c2ccccc2Cl)sc1C(=O)/C=C/N(C)C	none (no result: KCNQ2 pot)
CC1CCC(C(C)C)C(OC(=O)COC(=O)c2cc(O)ccc2N)C1 (configuration not stated)	none
CCC(C)c1ccccc1OCCCNC1CCCC1 (configuration not stated)	none | Kir21 conf inh 63.0% | HEK293 ctr inactive
Cc1cc2cc(C(c3nnnn3CC3CCCO3)N3CCCc4ccccc43)c(=O)[nH]c2cc1C (configuration not stated)	none
Cc1nn(-c2ccccc2)c(Cl)c1/C=N/NC(=O)CCNc1n[nH]c(=O)[nH]c1=O	none
CSc1ncccc1C(=O)OCC(=O)NC(C)C	none
CC(Sc1nncs1)C(=O)NCC(=O)Nc1ccc(F)c(F)c1F (configuration not stated)	none (no result: KCNQ2 pot)
COc1ccc(NS(=O)(=O)c2cc3c4c(c2)C(C)C(=O)N4CCC3)cc1 (configuration not stated)	none (no result: KCNQ2 pot)
CC(Sc1ccc(Cl)cc1)C(=O)Nc1ccc2c(c1)OCO2 (configuration not stated)	none
C=C(C)c1cccc(C(C)(C)NC(=O)Nc2nncs2)c1	none (no result: KCNQ2 pot)
CN(Cc1ccccc1)C(=O)COc1ccccc1Cl	none (no result: KCNQ2 pot)
CCOc1ccc(NC(=O)CN(C)C(=O)Cn2cnc3c2c(=O)n(C)c(=O)n3C)cc1OCC	none
Nc1nc(N2CCCCC2)c(C=O)c(N2CCCCC2)n1	none
CC(C)NC(=O)CC(c1ccccc1)c1cc(Br)ccc1O (configuration not stated)	none
CCNC(=O)CSc1nnc(C2CC2)n1-c1ccccc1	none (no result: KCNQ2 pot)
O=C(Cc1cccc(F)c1)Nc1ccc2c(c1)CCC2	KCNQ2 pot 5.5 | Kir21 conf inh inactive | HEK293 ctr inactive | CHO-K1 ctr 3.6 | KCNQ1 sel pot inactive | KCNQ2 pot confirm 21.3 | Kir21 spec inactive | KCNQ2 W236L pot inactive
CNCc1cc(Br)c(OCC(=O)Nc2ccccc2OC)c(OC)c1	none
COc1ccccc1NC(=O)c1c(N=Cc2ccccc2O)cnn1C	KCNQ2 pot 12 | Kir21 conf inh inactive | HEK293 ctr inactive | CHO-K1 ctr 47 | KCNQ1 sel pot 64 | KCNQ2 pot confirm inactive | Kir21 spec inactive
Nc1c(S(=O)(=O)c2cccs2)c2nc3ccccc3nc2n1/N=C/c1cccc(O)c1	none (no result: KCNQ2 pot)
O=C(OCC(=O)N1CCN(C(=O)c2ccco2)CC1)c1cccc(S(=O)(=O)N2CCc3ccccc32)c1	none
CC(=O)Nc1c(-c2ccccc2)nc2ccc(Cl)cn12	none (no result: KCNQ2 pot)
O=C(CSc1nnc(-c2cccs2)n1Cc1ccccc1)NCc1ccc2c(c1)OCO2	none (no result: KCNQ2 pot)
CCc1cc(Cn2nc(-c3ccccc3)cc2C(=O)NCC2CC2)on1	none (no result: KCNQ2 pot)
CN(C)S(=O)(=O)c1cccc(NC(=O)CN2C(=O)C3C4C=CC(C4)C3C2=O)c1 (configuration not stated)	none (no result: KCNQ2 pot)
COC(=O)c1cn(C(=O)c2cc(C)cc(C)c2)c2ccccc12	none
O=C(COC(=O)C1CCN(c2ccc(C(F)(F)F)cn2)CC1)Nc1ccc(Cl)cc1	none
O=C(Nc1ccccc1C(=O)N1CCCCC1)c1ccc(Cl)cc1Cl	none (no result: KCNQ2 pot)
CC(=O)c1cnn(-c2ccccc2)c1C	none
CCOC(=O)CNS(=O)(=O)c1ccc(C)cc1	none
CCOC(=O)N1CCN(S(=O)(=O)/C=C/c2ccccc2)CC1	none
Cn1c(N)c(S(=O)(=O)N2CCN(c3ccccc3Cl)CC2)c(=O)n(C)c1=O	none (no result: KCNQ2 pot)
CC1(C)CCc2cc(-c3ccn(S(=O)(=O)c4ccccc4Cl)n3)ccc2O1	KCNQ2 pot 18.6 | Kir21 conf inh inactive | HEK293 ctr inactive | CHO-K1 ctr 4.6 | KCNQ1 sel pot inactive | KCNQ2 pot confirm 39.2 | Kir21 spec inactive | KCNQ2 W236L pot 3.0%
CCCc1cnc(NCCNCC(O)COc2ccc(Cl)c(Cl)c2)nc1 (configuration not stated)	none (no result: KCNQ2 pot) | Kir21 conf inh 68% | HEK293 ctr inactive
COc1cc(CNc2ccc(N3CCN(C(C)=O)CC3)cc2)ccc1OCc1ccccc1	none (no result: KCNQ2 pot)
COc1ccc(N2CCN(Cc3nc(N)nc(Nc4ccc(C)c(Cl)c4)n3)CC2)cc1	KCNQ2 pot 11 | Kir21 conf inh inactive | HEK293 ctr inactive | CHO-K1 ctr 60 | KCNQ1 sel pot 7.2 | KCNQ2 pot confirm 21 | Kir21 spec inactive | KCNQ2 W236L pot inactive
O/N=C/c1ccc2ccccc2n1	none (no result: KCNQ2 pot)
Cc1nc2scc(-c3ccccc3)c2c(=O)n1N=C1C=CC(=O)C=C1	none (no result: KCNQ2 pot) | Kir21 conf inh 62.0% | HEK293 ctr 51.0%
